In the library only some 2.6% were active in any assay of this set; here they are far more common.
S2 tox: cell viability loss in ATXN counter-screen; S2 cells (HEK-293 line with an ATXN2-luciferase reporter) viability, CellTiter-Fluor protease fluorescence, 24 h; Potency, µM (highest dose often 56.7 µM), usual class: cytotoxic; 0.49% of 400,000 active; AID 651635; further: potency means the concentration at half of the fitted maximal effect; nearly all actives have a fitted effect of over 40% in size
uPA generation: inhibitors of cell surface uPA generation; Potency, µM (series often up to 38.3 µM), for inactives: at the top dose activity change, negative = inhibition, usual class: inhibitors; cell surface uPA generation assay, qHTS; 0.31% of 330,000 active; active means well fitted inhibition curve with a large enough effect; inconclusive means small, poorly fitted or top-dose-only effect; inactive means no such curve, though single readings can be large or run the other way; tested in mouse RAW 264.7 cells; further: potency means the concentration at half of the fitted maximal effect; on the % scale 0 is the no-effect control and ±100 the full control effect; nearly all actives have a fitted effect of over 55% in size
TGFb SMAD3 inh: TGF-b pathway inhibition; Potency, µM (titrated, usually from 46.1 µM), without a hit: top-dose activity, negative = inhibition, actives largely listed as inhibitors; AID 588855; 1.2% of 410,000 active; HepG2 CAGA-GFP TGF-b/SMAD3 reporter, GFP fluorescence, 18 h; TGF-beta stimulated, 500 pg/mL final; further: potency means the concentration at half of the fitted maximal effect; on the % scale 0 is the no-effect control and ±100 the full control effect; nearly all actives have a fitted effect of over 65% in size
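HEPG2 CAGA-GFP cells (1000/well, DMEM with 1% FBS) were pre-incubated 2 h at 37 degrees C, given compound by pin tool, then stimulated with TGF-beta at 500 pg/mL final for 18 h before per-cell GFP fluorescence imaging.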
HepG2 tox: counter-screen for TGF-b inhibitors: cytotoxicity in HepG2 cells; HepG2 CAGA-GFP viability, ATP luminescence, 18 h; 0.76% of 410,000 active; Potency, µM (doses to about 46.1 µM), for inactives: at the highest dose activity change, negative = cytotoxicity, most hits filed as cytotoxic; further: potency means the concentration at half of the fitted maximal effect
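HepG2 CAGA-GFP cells (1000/well, DMEM with 1% FBS) received compound, then TGF-beta at 500 pg/mL final, and were incubated 18 hours at 37 degrees C. Viability was read by CellTiter-Glo luminescence. Media-only wells were set as complete cell-killing and DMSO as no toxicity.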
ATXN2 expr inh: ATXN2 expression inhibition; HEK-293 ATXN2-luciferase reporter, luminescence, 24 h; Potency, µM (highest dose often 57 µM), for the others: at the highest dose activity change, negative = inhibition, usual class: inhibitors; 0.72% of 360,000 active; further: potency means the concentration at half of the fitted maximal effect; on the % scale 0 is the no-effect control and ±100 the full control effect; nearly all actives have a fitted effect of over 55% in size
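qHTS (up to 57 uM final) was run with 24 h compound exposure of reporter cells at 37 °C. Each well was multiplexed: SteadyGlo luminescence measured ATXN2-luciferase expression after a fluorogenic Gly-Phe-AFC viability readout (25 uM final).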
Giardia kill: Giardia lamblia killing; Giardia lamblia trophozoite viability; activity change, % at 7.66 µM, hits read low; 0.15% of 340,000 active; AID 540267; in the data active means activity change below about -80%; inconclusive means between about -30% and that limit;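 further: parasites exposed to compound for two days anaerobically before the ATP read; on the % scale 0 is the no-effect control and ±100 the full control effect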
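Compounds were tested on trophozoites seeded at 100 cells/well and held 48 hrs at 37 deg C anaerobically. An ATP-based luminescent kit measured the remaining live cells.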
The depositor's hits bear a star; i = inactive; ? = inconclusive; nt = not tested or not shown; [ ] = remark or other dose. Unless noted, the call rests on the fitted dose curve; in most records, active means well fitted curve in the direction sought with a large enough effect; inconclusive means small, poorly fitted or top-dose-only effect, or another doubt; inactive means no such curve, though single readings can be large; an effect the other way counts as inactive or inconclusive.

SMILES | S2 tox | uPA generation | TGFb SMAD3 inh | HepG2 tox | ATXN2 expr inh | Giardia kill
C[C@@H](CO)NC(=O)c1ccc2c3n(nc2c1)-c1ccc(Cl)cc1CO3 | i | 4.5µM* | -34% | -14% | 29% | -8
COc1ccc(/C(C)=C/C(=O)O)c(OC)c1 | i | nt | nt | nt | 11% | nt
CN1C(=O)c2ccccc2Sc2ccc(NC(=O)NCc3cccc(Cl)c3)cc21 | nt | nt | 10µM* | -57% | nt | nt
COc1ccc(C2CC(c3cccs3)=NN2C(=O)c2ccccc2)cc1OC (stereo not drawn) | ? | 1% | 15% | -17% | -10% | -14
CCOc1ccc(-c2csc(/C(C#N)=C\c3ccc(O)c([N+](=O)[O-])c3)n2)cc1 | nt | 11% | 5µM* | -7% | ? | -25
Cc1ccccc1-c1nnc(C2CCN(S(=O)(=O)c3ccc(Cl)cc3)CC2)o1 | 3.5µM* | nt | -15% | -40% | ? | nt
O=C1c2ccc(Oc3cccc([N+](=O)[O-])c3)cc2C(=O)N1c1ccccn1 | i | 8% | 7% | 2% | nt | 2
COc1cc(=O)n2c(c1C(=O)N(C)Cc1ccsc1)CCN(Cc1c(C)nn(C)c1Cl)CC2 | i | nt | nt | nt | nt | nt
O=[N+]([O-])c1cc(-c2ncccn2)c([N+](=O)[O-])s1 | nt | ? | 11µM* | -96% | ? | 9
Cc1cccc(C2=NN(c3ccccc3)[C@@H](C(=O)N3CCOC3=O)[C@@H]2c2ccc(F)cc2)c1 | nt | 8% | 18µM* | -16% | -4% | ?
O=C(c1ccco1)N1N=C(c2ccc(Cl)cc2)CC1(O)C(F)(F)F (stereo not drawn) | i | -1% | -10% | -16% | -10% | ?
Cc1cccc(CNC(=O)c2cnn(-c3nccc(-c4cc5ccccc5o4)n3)c2C2CC2)n1 | i | nt | nt | nt | nt | nt
COc1ccc(C=CC(=O)c2ccc(OC)c(OC)c2O)cc1OC | i | -19% | -7% | -16% | 2% | -6
O=C(N/N=C/c1cc([N+](=O)[O-])ccc1O)c1cccc(N2CCCC2=O)c1 | ? | -8% | 4% | -16% | 18µM* | 48
Cc1ccc(N2Cc3ccccc3C2=O)cc1 | i | 8.9µM* | -17% | -43% | nt | ?
CCN(CC)C(=O)[C@H]1CC(CC(=O)NC/C=C(\C)CCC=C(C)C)C(=O)N2CCc3c([nH]c4ccc(OC)cc34)[C@]12C (stereo partly drawn) | 25µM* | ? | 11µM* | -95% | ? | 24
COc1ccccc1/C=C/C1(C(=O)NC2CCCC2)CC(=O)N1c1ccc(F)cc1 (stereo not drawn) | nt | -14% | ? | -27% | 18µM* | -5
C=CC[C@@H](CC(=O)N(CCO)Cc1ccccc1)C(=O)NC[C@H](OC(=O)[C@@H](CC=C)Cc1ccc(F)cc1)c1ccccc1 | 20µM* | ? | ? | -91% | ? | -27
COC(=O)N/N=C/c1cn(Cc2ccccc2F)c2ccccc12 | i | -4% | ? | -24% | -18% | 14
CCN1C[C@H](C)n2c(c(O)c3c(=O)n(Cc4ccc(F)c(Cl)c4)nc(C(=O)NC)c32)C1=O | nt | nt | nt | nt | -4% | nt
CCc1ccc(NC(=O)CCc2c(C)nn(-c3ccc(N4CCCC4)nn3)c2C)cc1 | nt | nt | -16% | -5% | nt | nt
CN1CCN(c2nc3ccccc3nc2C(C#N)S(=O)(=O)c2ccccc2)CC1 (stereo not drawn) | i | ? | 7.9µM* | -42% | nt | -7
O=C(NC(CSCc1ccccc1)C(=O)N/N=C/c1ccc(O)cc1O)c1ccc([N+](=O)[O-])cc1 (stereo not drawn) | i | nt | ? | -61% | 3.2µM* | 15
CCOc1ccc(NCc2nc3ccccc3n2CCOc2ccc(C)cc2)cc1 | ? | nt | ? | -29% | -39% | nt
COc1ccc(CCNC(=O)c2cc(-c3ccc(C)cc3)nc3n[nH]c(-c4ccc(F)cc4)c23)cc1OC | i | nt | 5% | -18% | -18% | nt
SMILES | S2 tox | uPA generation | TGFb SMAD3 inh | HepG2 tox | ATXN2 expr inh | Giardia kill
Clc1cccc[n+]1CCCCCC[n+]1ccccc1Cl | nt | nt | -4% | 7% | nt | nt
NC(N)=N/N=C/c1ccc(OCc2ccc(Cl)cc2)cc1 | 32µM* | -26% | ? | 10µM* | ? | -1
CC(C)(C)c1cc(C(C)(C)C)c(NC(=O)c2c[nH]c3ccccc3c2=O)cc1O | nt | nt | nt | nt | 8% | nt
CCOC(=O)c1ccc(N2C(=O)c3n[nH]c(-c4ccco4)c3C2c2cccc(F)c2)cc1 (stereo not drawn) | ? | nt | ? | 16µM* | ? | nt
O=C(O)C1=CC[C@@H](c2ccc(Cl)cc2)N(S(=O)(=O)c2ccc(Cl)cc2)[C@H]1c1ccc(Br)cc1 | i | 14% | 13µM* | -89% | 13% | 3
Cc1ccc(S(=O)(=O)N2CCN(Cc3cc(Br)ccc3O)CC2)cc1 | i | nt | 10µM* | 1% | -27% | nt
CCc1ccc2c(c1)C(=O)C(=O)N2CCS(=O)(=O)c1ccccc1 | i | -2% | ? | -8% | nt | 14
CCc1nnc(NC(=O)c2ccncc2)s1 | i | 1% | -14% | -27% | 5% | 5
CCCCOC(=O)c1ccc(NS(=O)(=O)c2c(C)nc3scc(C)n3c2=O)cc1 | i | nt | 11µM* | -29% | -8% | nt
CCOC(=O)C(=Cc1ccc(Br)cc1)C(=O)OCC | 8.9µM* | -12% | 18µM* | 14µM* | ? | 5
CC(C)=CCC[C@@](C)(O)[C@H]1CC=C(C)CC1 | i | nt | nt | nt | 28% | nt
CC(C)CC(=O)Nc1ccc(-c2cn3ccsc3n2)cc1 | i | 9% | 11% | -14% | -2% | 14
CCOC(=O)c1ccc(-c2c(-c3ccccc3OC)sc3cc4c(cc23)OCO4)cc1F | i | 5.6µM* | 0% | -17% | 19% | -30
Brc1ccc2nc(-c3ccco3)c(Cc3ccccc3)n2c1 | ? | nt | ? | -38% | 3% | nt
COc1ccc(-c2nc(Cn3c(SCc4ccc(C)cc4)nc4ccncc43)c(C)o2)cc1OC | ? | 8.9µM* | ? | -87% | 29% | -28
O=C(COc1cccc2ccccc12)Nc1cc(Cl)ccc1C(=O)O | i | 4% | 0% | -31% | 0% | -12
Cc1cccc(-n2ncc3c(NC4CCCCC4)ncnc32)c1 | ? | 11µM* | -24% | -3% | 28% | -11
CCC(=O)NC(c1ccc(Cl)cc1Cl)c1ccc2cccnc2c1O (stereo not drawn) | i | -8% | ? | -21% | 5.6µM* | 18
CC1CCc2c(C(=O)Nc3cccc(-c4nn[nH]n4)c3)csc2C1 (stereo not drawn) | i | -14% | -4% | -6% | 30% | 2
CCC1CN(CC(=O)NCc2ccc3c(c2)OCO3)Cc2ccc(Cl)cc2O1 (stereo not drawn) | i | nt | nt | nt | nt | nt

Source: PubChem (National Center for Advancing Translational Sciences (NCATS))
